This is a sample that favours compounds with a hit; in the whole collection about 6.5% have one here.
Lassa entry inh = qHTS for Inhibitors of binding or entry into cells for Lassa Virus. AID 540256, 2011. 300,000 compounds, 1.2% hits. Lassa virus pseudotype entry inhibition, cell reporter. Potency, µM (titrated, usually from 37.9 µM), inactives show at the highest dose activity change, negative = inhibition, hits mostly inhibitors; calls by dose curve; tested in HEK293 cells; note: potency is the fitted concentration of half-maximal effect; nearly all actives have a fitted effect of over 50% in size
VACV Venus inh = qHTS for Stage-Specific Inhibitors of Vaccinia Orthopoxvirus: Venus Reporter Primary qHTS. Vaccinia virus Venus reporter expression, fluorescence. 330,000 compounds, 0.46% hits. Potency, µM (highest dose often 36.5 µM), inactives show at the highest dose activity change, negative = inhibition, actives largely listed as inhibitors; calls by dose curve; tested in A549 cells; note: potency is the fitted concentration of half-maximal effect; nearly all actives have a fitted effect of over 30% in size
Marburg entry inh = qHTS for inhibitors of binding or entry into cells for Marburg Virus; Marburg virus pseudotyped entry inhibition, cell reporter; Potency, µM (series often up to 37.8 µM), inactives show at the top dose activity change, negative = inhibition, most hits filed as inhibitors; 300,000 compounds, 1.8% hits; calls by dose curve; tested in HEK293 cells; note: potency is the fitted concentration of half-maximal effect
HCMV antiviral = qHTS Assay for inhibitors of the human cytomegalovirus (HCMV) | HFF cells, HCMV-luciferase reporter, 72 h; hits give low values | activity change, negative = inhibition, % at 57.5 µM | 410,000 compounds, 4.5% hits; in the data active = activity change below about -60%; inconclusive = no clear call, values can overlap the other calls; inactive = above about -39%
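Cell-based, HFFs, 1000 cells/well, 16 h 37C; cpds in DMSO + HCMV-luc, MOI 1 PFU/cell; 72 h 37C; OneGlo luminescence after 5 min RT; norm. to buffer vs Salinomycin 10uM.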
FMDV inh = High Throughput Screening for Foot and Mouth Disease Virus Antivirals; FMDV antiviral cell-based qHTS; Potency, µM (titrated, usually from 57.9 µM), for the others: at the highest dose activity change, negative = inhibition, actives largely listed as inhibitors; 410,000 compounds, 1.2% hits; calls by dose curve; tested in HEK293T cells; note: read-out not given here; potency is the fitted concentration of half-maximal effect; nearly all actives have a fitted effect of over 45% in size
Vaccinia mCherry = qHTS for Stage-Specific Inhibitors of Vaccinia Orthopoxvirus: mCherry Reporter Primary qHTS; Vaccinia virus mCherry reporter infection, fluorescence; 310,000 compounds, 0.63% hits; AID 720579, 2013; Potency, µM (doses to about 36.5 µM), without a hit: at the highest dose activity change, negative = inhibition, usual class: inhibitors; calls by dose curve; tested in A549 cells; note: potency is the fitted concentration of half-maximal effect; nearly all actives have a fitted effect of over 35% in size
* hit, by the source's call; i = inactive; ? = inconclusive; nt = no result given; [ ] = dose if it differs, or a comment. % is set by controls: 0 for no effect and ±100 for the full control effect.

SMILES | Lassa entry inh | VACV Venus inh | Marburg entry inh | HCMV antiviral | FMDV inh | Vaccinia mCherry
Cc1cc(C)n(-c2nc3cc(Cl)ccc3nc2N2CCN(c3ccccc3F)CC2)n1 | 0%[46.1 µM] | -8% | nt | -13 | 26% | -10%
CCCC(=O)N/C(N)=N/c1nc(C)c2cc(C)ccc2n1 | ? | ? | -18%[46.1 µM] | -2 | 15% | 2.2µM*
CC(C)c1ccc(NC(=O)c2cc([N+](=O)[O-])ccc2N2CCOCC2)cc1 | nt | nt | nt | ? | -25% | nt
CN(C)S(=O)(=O)c1cccc(N=c2scc(-c3ccc4c(c3)NC(=O)CO4)n2CC2CCCO2)c1 (stereo not given) | ? | -20% | ? | ? | 28µM* | nt
Cc1ccccc1-[n+]1c(-c2ccccc2)cc(-c2ccccc2)cc1-c1ccccc1 | nt | ? | nt | -96* | 10µM* | -2%
[O-]c1ccccc1-[n+]1c(-c2ccccc2)cc(-c2ccccc2)cc1-c1ccccc1 | nt | -27% | nt | -97* | 28µM* | -29%
CN(Cc1ccccc1)C(=O)[C@H](Cc1ccc2ccccc2c1)NC(=O)[C@@H]1CCCN1C(=O)Nc1ccccc1[N+](=O)[O-] | nt | nt | nt | nt | 12% | nt
CCc1ccc(-c2cn3nc(C)c(C)nc3n2)cc1 | ? | nt | 2.1µM* | -87* | -46% | nt
COc1ccc(OC)c(CN2CCOc3ccc(CN4CCC(O)(c5cccnc5)CC4)cc3C2)c1 | nt | 4% | nt | nt | 0% | -14%
Cc1cc(C)c(/C=C/c2onc(C)c2S(=O)(=O)N2CCC(C(=O)N(C)Cc3ccccc3)CC2)c(C)c1 | ? | -10%[7.34 µM] | nt | 68 | -14% | -12%[7.34 µM]
CCC(CC)C(=O)c1c[nH]c(C(=O)NCc2ccco2)c1 | ? | nt | -7% | 44 | 17% | nt
O=S(=O)(CCN1CCOCC1)c1ccc(Oc2ccc(S(=O)(=O)CCN3CCOCC3)cc2)cc1 | -1% | 2.2µM* | ? | -65* | ? | ?
CCN1CCN(Cc2ccc(NC(=O)c3cc(NC(=O)c4ccno4)cc(OC)c3)cc2C(F)(F)F)CC1 | nt | ? | nt | -34 | -13% | -5%
NC(CC(=O)Nc1ccc(Oc2cc(F)c(F)cc2Br)cc1)C(=O)O (stereo not given) | nt | nt | nt | nt | -10% | nt
COc1ccc2ccccc2c1CNCc1ccc(C)cc1 | -6%[46.1 µM] | 0% | 10µM* | 4 | -22% | -9%
CSCCC(c1nnnn1-c1ccc2c(c1)OCCO2)N1CCC(n2c(=O)[nH]c3ccccc32)CC1 (stereo not given) | nt | -23% | nt | -72* | -28% | -11%
Cc1cc(C)cc(NC(=O)CSc2ccc(-c3cccs3)nn2)c1 | ? | ? | 7.1µM* | ? | ? | -19%
Cc1sc2ncnc(N/N=C/c3cccc(O)c3)c2c1C | 28% | -23% | 3.2µM* | ? | -5% | -5%
COc1ccc2[nH]c3c(c2c1)CCN=C3C | nt | -21% | nt | -92* | -7% | i
COc1ccc(OC)c2c1C(=O)C(Cl)=C(Cl)C2=O | nt | nt | nt | -91* | 20µM* | nt
COc1cc(CNCc2cccs2)ccc1OCC(=O)NC(C)(C)C | -3% | -12% | 9.2µM* | -25 | -15% | -24%
COc1ccc(N2C(=O)C3CC(C)=C(C)CC3C2=O)c(OC)c1 (stereo not given) | 8% | nt | -4% | 1 | -22% | nt
O=C(NCCN1CCOCC1)c1cnn(-c2ncc3c(n2)-c2ccccc2CC3)c1C1CC1 | nt | -8% | nt | nt | -2% | -12%
COc1ccc2ncn(-c3cc(OC(C)c4ccccc4Cl)c(C(N)=O)s3)c2c1 (stereo not given) | 0.1µM* | nt | nt | nt | nt | nt
c1ccc(CN(CCN(Cc2ccccn2)Cc2ccccn2)Cc2ccccn2)nc1 | nt | -14% | nt | nt | -9% | -1%
SMILES | Lassa entry inh | VACV Venus inh | Marburg entry inh | HCMV antiviral | FMDV inh | Vaccinia mCherry
COc1cc(CNC(C)C23CC4CC(CC(C4)C2)C3)ccc1OCC(=O)NC(C)(C)C (stereo not given) | ? | -23% | 6.3µM* | ? | -9% | ?
COc1ccc2[nH]c3c(c2c1)CCN1C(=O)C(CC(=O)NCCC2=CCCCC2)C[C@H](C(=O)N2CCOCC2)[C@@]31C (stereo not given in full) | nt | ? | nt | -2 | -10% | -28%
CCOc1ccc(N=Nc2ccc(O)c3ncccc23)cc1 | -20%[46.1 µM] | -15% | ? | -87* | 14% | ?
O=C(CCl)NCc1cc(-c2ccc(Cl)cc2)no1 | ? | ? | ? | -113* | ? | 10µM*
O=C1NN(C(=O)Nc2ccc(Br)cc2)C(c2ccccc2)C1c1ccccc1 (stereo not given) | nt | nt | nt | nt | 24% | nt
COc1ccc(-n2ccnc(NCc3cccs3)c2=O)cc1 | 14%[46.1 µM] | -14% | nt | 45 | 20% | -18%
COc1c(C)cc(C(=O)C2CCCN(C(=O)c3ccc4[nH]ccc4c3)C2)cc1C (stereo not given) | 4.5µM* | -4% | -9%[46.1 µM] | ? | -16% | i
Cc1cccc2cc(-c3nc4ccc(C(=O)O)cc4[nH]3)c(=O)oc12 | ? | -9% | ? | nt | 7.9µM* | i
O=C(COC(=O)c1ccccc1)Nc1ncc([N+](=O)[O-])s1 | ? | -14% | -18% | -9 | 11% | -16%
CCc1cc(=O)oc2c3c(cc(OCC(=O)NCCCOC)c12)OC(C)(C)CC3 | 5%[46.1 µM] | -16% | -1%[46.1 µM] | -69* | 3% | -3%
COC(=O)C(C(C)=O)C(NC(=O)NCc1ccccc1)c1ccccc1 (stereo not given) | nt | nt | 25%[14.2 µM] | nt | nt | nt
CC(=O)c1ccc(N2CCN(C(=O)Nc3cn(CC(C)C)c(=O)c4ccccc34)CC2)cc1 | 28%[46.1 µM] | -4% | nt | 0 | 0% | 5%
Cc1cccc(NC(=O)Cn2nnc(C(=O)Nc3ccccc3Br)c2N)c1C | 1%[46.1 µM] | -4% | nt | -23 | 5% | i
CCC(=O)Nc1sc2c(c1C(=O)Nc1ccccc1C)CCC(C)C2 (stereo not given) | ? | 2% | nt | -8 | -18% | -12%
Clc1ccc2c(c1)N=C(N1CCNCC1)c1ccccc1N2 | ? | -24% | ? | nt | -15% | ?
COc1cccc(NC(=O)Nc2nc(SC(C)(C)C)ns2)c1 | nt | nt | nt | -95* | -29% | nt
CCOC(=O)c1c(C)[nH]c(C(=O)OCC(=O)Nc2sccc2C(N)=O)c1C | ? | ? | 2.2µM* | -68* | 16µM* | -16%

Screening results as filed in PubChem BioAssay.
